Test results as given in ChEMBL document CHEMBL4513216, “Probing the Open Global Health Chemical Diversity Library for Multistage-Active Starting Points for Next-Generation Antimalarials” (ACS Infect Dis, 2020).
Hit rate of the full screen: of about 69,000 compounds, about 8,600 (12%) showed an effect of 50% or more. This is one part of a sample in which strong results are shown more often than they occur.

These molecules were tested on Plasmodium berghei (assay: Screen against P. berghei liver stage (PbLuc), transformed with Luciferase, at 10uM). Details: tested at 10 uM.
Type: functional, HepG2
`CC(C)c1cc(NC(=O)Cn2ccc(=O)c3ccccc32)[nH]n1` showed an INHIBITION of 6.72%. `COc1ccc(-c2nc(C)cc(SCC(N)=O)n2)cc1` gave an INHIBITION of 85.5%. Work on `Cc1csc(N2CCN(C(=O)Cc3ccc(C)s3)CC2)n1` yielded an INHIBITION of -23.8%. `COCCN1CCC(CNC(=O)c2c[nH]c(=O)c(Cl)c2)CC1` gave an INHIBITION of -16%. Molecule `Cc1ccsc1CN(C)C(=O)c1cc2c([nH]c1=O)CCCC2=O` has an INHIBITION of -1.95%. In the case of `Cc1nc(C2CCN(C(=O)CO)CC2)cc(N2CCOCC2)n1`, the INHIBITION is reported as 36.8%. In the case of `CN(CCc1nc2cc(Cl)ccc2[nH]1)C(=O)c1ncn[nH]1`, the INHIBITION is reported as 16.5%. `COCCCNC(=O)c1cc(-c2cnc(N(C)C)nc2)cn1CC1CC1` was tested, and the INHIBITION was -22.1%. `CC(NC(=O)NCCCn1ccnc1)c1nncn1C` (stereo not given) showed an INHIBITION of -6.61%. `COCCC(=O)N1CCC2(CCN(Cc3cccc(F)c3)CC2)CC1` was tested, and the INHIBITION was 45.1%. Molecule `O=S(=O)(c1cccs1)N1CC[C@H]2[C@H]1CCN2c1ncccn1` has an INHIBITION of -27%. For `Cn1cnnc1S(=O)(=O)C1CCN(S(=O)(=O)c2ccccc2F)CC1`, the INHIBITION was 15.7%. Molecule `CC(C)n1ncc2cc(NC(=O)N3CCC(C(N)=O)C3)cnc21` (stereo not given) has an INHIBITION of 7.08%. In the case of `c1ccc(Cn2cc(CNc3ncnc4c3CCNCC4)cn2)cc1`, the INHIBITION is reported as 23.6%. Molecule `CC(C)N[C@@H]1CO[C@H](CNC(=O)Nc2ccccc2)[C@H]1O` has an INHIBITION of 50.2%. For `O=C(c1[nH]nc(C2CC2)c1Cl)N1CCCC1`, the INHIBITION was -46.7%. `CSCC(CCO)NC(=O)Nc1cc(C)ccc1C` (stereo not given) was tested, and the INHIBITION was 40.9%. With `CCCc1cc(CNC2CCN(c3cc(C)nc(N)n3)CC2)on1` the INHIBITION was 71.1%. Work on `CCc1oc(C(=O)N[C@@H]2c3ccccc3C[C@@H]2O)cc1C` yielded an INHIBITION of 12.9%. For `CC(C)OCc1nn(C)c2c1CCN(CC1CC1)C2`, the INHIBITION was 32.5%. `CC(=O)N1CCC(c2ccnc(Nc3ccc(C)cn3)n2)C1` (stereo not given) gave an INHIBITION of -55%. `O=C(c1ccc(-n2cnnn2)cc1)N1CCCC(n2ccnc2)C1` (stereo not given) was tested, and the INHIBITION was 26.4%. `Cc1nc2c(N(CCC(N)=O)CCc3ccccc3)ncnc2o1` was tested, and the INHIBITION was 19.2%. `O=C(NCC1CC1)Nc1cnc2ccc(F)cc2c1O` gave an INHIBITION of 23.2%. Work on `O=C(C1CCC1)N1C[C@@H](c2ccsc2)[C@@H]2CN(C3CCCCC3)CC[C@@H]21` yielded an INHIBITION of 32.3%. `CN(C)c1ncccc1CNC(=O)N1CCCC1c1ccsc1` (stereo not given) was tested, and the INHIBITION was -0.847%. In the case of `Cc1ccc(N2CCC3(CCN(C(=O)N(C)C)CC3)CC2)nn1`, the INHIBITION is reported as 35.4%. `O=C(O)c1cccnc1CN1CCCCC1CCc1cccs1` (stereo not given) was tested, and the INHIBITION was 5.78%. `CCOc1ccc2[nH]c(=O)c(CN3CCC(n4cnnc4)CC3)cc2c1` showed an INHIBITION of 43.4%. In the case of `COc1ccccc1C(=O)NCC(c1cccn1C)N1CCOCC1` (stereo not given), the INHIBITION is reported as 44.9%. For `O=C1CC(c2ccncc2)C2(CCN(CC3CC3)CC2)N1` (stereo not given), the INHIBITION was -4.32%. For `O=C(Cc1c[nH]c(=O)[nH]c1=O)N1CCC2(CCC(=O)N(C3CC3)C2)CC1`, the INHIBITION was 58.2%. `COc1ccc(N(C)C(=O)c2cccc(S(C)(=O)=O)c2)cn1` showed an INHIBITION of 40.7%. `Nc1nc2c(c(N3CCCC(OCc4ccccn4)C3)n1)CCNCC2` (stereo not given) gave an INHIBITION of 59.4%. `Cn1cncc1-c1nnc([C@H]2CCN(Cc3ncc[nH]3)C2)o1` showed an INHIBITION of 69.6%. `CC(Cn1ccnc1)NC(=O)N1CCN(Cc2ccsc2)CC1` (stereo not given) was tested, and the INHIBITION was 31.9%. For `Cc1cccc(-n2ncc3c2CCCC3NCC(C)(C)CO)c1C` (stereo not given), the INHIBITION was 58.5%. Work on `Cc1ccc(S(=O)(=O)N2C[C@H]3C[C@H](NC(=O)c4ccn(C)n4)[C@H]3C2)cc1` yielded an INHIBITION of 38.7%. `Cc1nc(CC(=O)N2CCn3c(nnc3C(C)C)C2)cs1` was tested, and the INHIBITION was 18.15%. For `CCc1c(C(=O)N2CCCC(N(C)C)C2)cnn1C(C)(C)C` (stereo not given), the INHIBITION was 5.7%.
